Compounds without any hit were thinned out: in the full panel of roughly 83,000, 20% have a hit.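 Method: cells in 96-well plates; compound added at one concentration; 48 h incubation; percent growth measured; values under 10 scored active.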 Calls of active or inactive are those of the source.
What was measured:
Assay in all cases: NCI-60 one-dose screen, 48 h (100 = growth as untreated, 0 = no growth, -100 = all killed)
Conditions in all cases: 10 µM unless noted
NCI-H23 lung = system: NCI-H23 lung
NCI-H226 lung = system: NCI-H226 lung
HOP-62 NSCLC = system: HOP-62 NSCLC
NCI-H460 lung = system: NCI-H460 lung
HOP-92 NSCLC = system: HOP-92 NSCLC
NCI-H522 lung = system: NCI-H522 lung
A549/ATCC NSCLC = system: A549/ATCC NSCLC
786-0 renal = system: 786-0 renal
COLO 205 colon = system: COLO 205 colon
NCI-H322M lung = system: NCI-H322M lung

Measured: growth

CC(=O)N1N=C(c2cccc(Nc3ccncc3)c2)CC1c1ccccc1 (centres undefined)
inactive: NCI-H23 lung 93.3% | NCI-H226 lung 95.3% | HOP-62 NSCLC 92.5% | NCI-H460 lung 95.1% | HOP-92 NSCLC 55.9% | NCI-H522 lung 91.7% | A549/ATCC NSCLC 85.2% | COLO 205 colon 81.5%
active: 786-0 renal 4.92%

COc1ccc(C2CC(c3cccc(Nc4ccncc4)c3)=NN2c2ccccc2)cc1 (centres undefined)
inactive: NCI-H23 lung 82.8% | NCI-H226 lung 94.7% | HOP-62 NSCLC 43.9% | HOP-92 NSCLC 47.6% | NCI-H522 lung 39.9% | A549/ATCC NSCLC 39.9%
active: NCI-H460 lung -40.8% | 786-0 renal -4.64% | COLO 205 colon -55%

Cc1ccc2nc3c(cc2c1)CSc1nnc(-c2ccc[nH]c2=S)n1N3
inactive: NCI-H23 lung 98.6% | NCI-H226 lung 91.5% | HOP-62 NSCLC 95.8% | NCI-H460 lung 99.2% | HOP-92 NSCLC 102% | NCI-H522 lung 83.7% | A549/ATCC NSCLC 99.7% | 786-0 renal 98.7% | COLO 205 colon 110%

COc1cc(NCC(O)CN(CC(C)C)CC(C)C)c2nc(C)ccc2c1 (centres undefined)
inactive: NCI-H23 lung 85.6% | NCI-H322M lung 107% | HOP-62 NSCLC 67.7% | NCI-H460 lung 96.5% | HOP-92 NSCLC 98.6% | NCI-H522 lung 68.2% | A549/ATCC NSCLC 67.3% | 786-0 renal 90.7% | COLO 205 colon 66.3%

Fc1ccc(C2CC(c3cccc(Nc4ccncc4)c3)=NN2c2ccccc2)cc1 (centres undefined)
active: NCI-H460 lung -41.9% | COLO 205 colon -64.8%
inactive: NCI-H23 lung 86.3% | NCI-H226 lung 95.5% | HOP-62 NSCLC 49.5% | HOP-92 NSCLC 37.1% | NCI-H522 lung 75.8% | A549/ATCC NSCLC 43.1% | 786-0 renal 81.7%

CCCNC(=O)Oc1ccc(/C(=C(\C)c2ccccc2)c2ccc(OCCN3CCCCC3)cc2)cc1
inactive: NCI-H23 lung 79.4% | NCI-H226 lung 89.5% | HOP-62 NSCLC 81.9% | NCI-H460 lung 66.7% | HOP-92 NSCLC 80.7% | NCI-H522 lung 103% | A549/ATCC NSCLC 62.2% | 786-0 renal 35.8% | COLO 205 colon 38%

COc1cccc2cc(-c3cc4ccccc4[nH]3)/c(=N/C(=S)Nc3ccc(C)cc3)oc12
active: HOP-92 NSCLC -6.31%
inactive: NCI-H23 lung 67.9% | NCI-H226 lung 55.1% | HOP-62 NSCLC 22% | NCI-H460 lung 51.1% | NCI-H522 lung 84.8% | A549/ATCC NSCLC 79.9% | 786-0 renal 59% | COLO 205 colon 99.4%

NC(=O)c1cccc(-n2ccc3cc(NC(=O)Nc4cc(C(F)(F)F)cc(C(F)(F)F)c4)ccc32)n1
inactive: NCI-H23 lung 44.5% | NCI-H226 lung 70% | HOP-62 NSCLC 44.8% | NCI-H460 lung 29% | HOP-92 NSCLC 52.5% | NCI-H522 lung 59.1% | A549/ATCC NSCLC 34.1% | 786-0 renal 24.3% | COLO 205 colon 62.5%

CS(=O)(=O)Nc1cc(-c2ccc3ncnc(Nc4ccc5[nH]ncc5c4)c3c2)cnc1Cl
active: HOP-92 NSCLC 0.913%
inactive: NCI-H23 lung 86% | NCI-H226 lung 75% | HOP-62 NSCLC 55.2% | NCI-H460 lung 94.1% | NCI-H522 lung 60.6% | A549/ATCC NSCLC 91.8% | 786-0 renal 79.6% | COLO 205 colon 81.7%

CCCCCCCCOC(=O)c1ccc(O)c(OC)c1
inactive: NCI-H23 lung 92.5% | NCI-H322M lung 86.9% | HOP-62 NSCLC 99.3% | NCI-H460 lung 104% | HOP-92 NSCLC 84.9% | NCI-H522 lung 73% | A549/ATCC NSCLC 89.6% | 786-0 renal 106% | COLO 205 colon 114%

C1=C2CNCC3=Cc4ccc5ccccc5c4OC23Oc2c1ccc1ccccc21
active: NCI-H522 lung 0.285%
inactive: NCI-H23 lung 52.8% | NCI-H226 lung 67.7% | NCI-H322M lung 98% | HOP-62 NSCLC 43.6% | NCI-H460 lung 33.5% | A549/ATCC NSCLC 50.6% | COLO 205 colon 50.8%

COc1cccc(C(Cc2ccccc2)Nc2ccccc2)c1OC (centres undefined)
inactive: NCI-H23 lung 92.1% | NCI-H322M lung 101% | HOP-62 NSCLC 92.6% | NCI-H460 lung 101% | HOP-92 NSCLC 77.5% | NCI-H522 lung 65.6% | A549/ATCC NSCLC 81.4% | 786-0 renal 95.5% | COLO 205 colon 105%

CCn1ccnc1C(=O)/C=C/c1ccc(CC(=O)Nc2ccc(F)cc2)cc1
active: HOP-62 NSCLC 8.48% | NCI-H460 lung 5.47%
inactive: NCI-H23 lung 29.2% | NCI-H322M lung 35.4% | HOP-92 NSCLC 62.8% | NCI-H522 lung 18.2% | A549/ATCC NSCLC 32.9% | 786-0 renal 24.6% | COLO 205 colon 33.4%

Clc1ccc2c(c1)c(-c1ccccc1)nc1nncn12
inactive: NCI-H23 lung 98.6% | NCI-H322M lung 114% | HOP-62 NSCLC 105% | NCI-H460 lung 117% | HOP-92 NSCLC 119% | NCI-H522 lung 93.1% | A549/ATCC NSCLC 106% | 786-0 renal 94.2% | COLO 205 colon 115%

O=c1[nH]c(=O)[nH]c(=S)[nH]1
inactive: NCI-H23 lung 98.5% | NCI-H322M lung 95.6% | HOP-62 NSCLC 102% | NCI-H460 lung 105% | HOP-92 NSCLC 101% | NCI-H522 lung 94.6% | A549/ATCC NSCLC 99.7% | 786-0 renal 102% | COLO 205 colon 103%

From PubChem BioAssay (NCI)
